Several values for one entry are separate records, joined by “and”; a condition that tells them apart may be missing. Equal values may be shown once. Unmarked numbers belong to inactive results. The rule behind the calls is not given here.
Assays:
[1] = tested on: Aerobactin synthetase IucA (Klebsiella pneumoniae hvKP1); test: IucA enzyme inhibition, primary screen, biochemical, Spectrum library (AID 1346200); conditions: malachite green pyrophosphate, A620, at 8 µM, hits give low values;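 note: 100% = wells without compound and 0% = wells lacking enzyme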
[2] = tested on: Aerobactin synthetase IucA (Klebsiella pneumoniae, hypervirulent); test: biochemical IucA inhibition screen of LOPAC library by absorbance (AID 1346212); conditions: IucA enzyme assay, absorbance (OD) readout; hits give low values; concentration not given here;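 note: 100% = no compound wells and 0% = no enzyme wells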

SMILES	activity remaining [1] [%]	remaining activity [2]
NS(=O)(=O)c1cc2c(cc1Cl)NCNS2(=O)=O	103	102%
CNCCC=C1c2ccccc2CCc2ccccc21	122	113%
Nc1c2c(nc3ccccc13)CCCC2O (stereo not given)	105	101%
CCc1cccc2c3c([nH]c12)C(CC)(CC(=O)O)OCC3 (stereo not given)	116	116%
CCC1(C)CC(=O)NC1=O (stereo not given)	123	85.2%
CC1=NS(=O)(=O)c2cc(Cl)ccc2N1	107	105%
CN=C(NC#N)NCCSCc1nc[nH]c1C	98.9	116%
O=C1OC(=O)C2C3CCC(O3)C12 (stereo not given)	117	106%
CC(COc1ccccc1)N(CCCl)Cc1ccccc1 (stereo not given)	107	109%
NCCS(=O)(=O)O	123	97.8%
NCCCC(=O)O	119	123%
Cn1c(=O)c2[nH]c(C3CCCC3)nc2n(C)c1=O	97.7	70.6%
O=C1N=C(O)CN1/N=C/c1ccc(-c2ccc([N+](=O)[O-])cc2)o1	118	100%
CCOC(=O)C1=C[C@]2(CC)CCCN3CCc4c(n1c1ccccc41)[C@@H]32	108	100%
CC(C)(Oc1ccc(C2CC2(Cl)Cl)cc1)C(=O)O (stereo not given)	116	114%
CC[N+](CC)(CC)CCOc1cccc(OCC[N+](CC)(CC)CC)c1OCC[N+](CC)(CC)CC	96.2	111%
O=C(O)c1cc2cc(Cc3cccnc3)ccc2o1	121	104%
CNC[C@H](O)c1cccc(O)c1	103	112%
Cc1cn[nH]c1	102	121%
CN(C)C(=O)Oc1cccc([N+](C)(C)C)c1	87.4	120%
CCCN1C[C@H](CSC)C[C@@H]2c3cccc4[nH]cc(c34)C[C@H]21	120	95.5%
CN(C)[C@@H]1C(=O)C(C(N)=O)=C(O)[C@@]2(O)C(=O)C3=C(O)c4c(O)ccc(Cl)c4[C@@H](O)[C@H]3C[C@@H]12	97	92.3%
NC(CO)C(=O)NNCc1ccc(O)c(O)c1O (stereo not given)	109	111%

SMILES	activity remaining [1] [%]	remaining activity [2]
C=Cc1c(C)c2cc3[nH]c(cc4nc(cc5nc(cc1[nH]2)C(C)=C5CCC(=O)O)C(CCC(=O)O)=C4C)c(C)c3C=C	97.5	107%
CN1CCN(C2=Nc3cc(Cl)ccc3Nc3ccccc32)CC1	120	127%
NC(=O)N1c2ccccc2C=Cc2ccccc21	114	102%
O=c1ccc2ccc(O)c(O)c2o1	103	116%
CCN(CC)CCOCCOC(=O)C1(c2ccccc2)CCCC1	93.9	113%
C=C[C@H]1CN2CC[C@H]1C[C@@H]2[C@@H](O)c1ccnc2ccc(OC)cc12	98.9	115%
CCN(CC)CCOC(=O)c1ccc(N)cc1	105	106%
OC(CCN1CCCCC1)(c1ccccc1)C1CC2C=CC1C2 (stereo not given)	87.7	116%
O=C1NC(=O)C(c2ccccc2)(c2ccccc2)N1	122	124% and 101%
C[C@](N)(Cc1ccc(O)c(O)c1)C(=O)O	121	113%
Nc1ncnc2c1ncn2[C@@H]1O[C@H](CO)[C@@H](O)[C@H]1O	113	110%
CN(C)CCCN1c2ccccc2Sc2ccc(C(F)(F)F)cc21	108	97%
CCOC(=O)N1CCC(=C2c3ccc(Cl)cc3CCc3cccnc32)CC1	116	112%
CN1Cc2c(N)cccc2C(c2ccccc2)C1 (stereo not given)	119	109%
Cc1ccc(/C(=C\CN2CCCC2)c2ccccn2)cc1	103	121%
CCCOc1ccccc1-c1nc2n[nH]nc2c(=O)[nH]1	97.7	125%
CCCN(CCC)C(=O)C(CCC(=O)O)NC(=O)c1ccccc1 (stereo not given)	115	99.4%
N=c1nc(N2CCCCC2)cc(N)n1O	110	118%
O=c1[nH]cc(F)c(=O)[nH]1	96.1	98.4%
O=c1c(-c2ccc(O)cc2)coc2cc(O)ccc12	118	99.6%
NC(N)=NC(=O)c1nc(Cl)c(N)nc1N	118	105%
CCOC(=O)C(C)(C)Oc1ccc(Cl)cc1	110	122%

From PubChem BioAssay
